Source: PubChem BioAssay AID1159580 (chemical genetic matrix, 2015)
In all, about 5,500 compounds went through this assay and about 2,000 (36%) were called active. Not shown: some 18% with an inconclusive outcome. The list shows a part of the results. Values without a mark were called inactive. No stated cut-off is given here; in the data, active means normalized growth mostly below about 0.91 (no sharp cut-off); inconclusive means no clear call, values can overlap the other calls; inactive means mostly above about 0.92.

Test: chemical genetic growth profiling, strain panel (AID 1159580);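 further: tested at 20 µM; growth read once vehicle control cultures reached saturation at 30 °C; 1 = growth at the plate median or of vehicle wells; lower values mean less growth of the strain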
Conditions: growth OD
[1] = S. cerevisiae deletion strains, locus YAL013W, strain DEP1, hits give low values
[2] = S. cerevisiae deletion strains, locus YDR150W, strain NUM1, hits give low values
[3] = S. cerevisiae deletion strains, locus YGR078C, strain PAC10, hits give low values
[4] = S. cerevisiae deletion strains, locus YPL241C, strain CIN2, hits give low values
[5] = S. cerevisiae deletion strains, locus YDL101C, strain DUN1, hits give low values
[6] = S. cerevisiae deletion strains, locus YHR030C, strain SLT2, hits give low values

SMILES: Cn1c(=O)c2[nH]c(-c3ccccc3)nc2n(C)c1=O
- normalized growth [1]: 0.995
- normalized growth (S. cerevisiae deletion strains, locus YAL040C, strain CLN3, hits give low values): 0.984
- normalized growth (S. cerevisiae deletion strains, locus YCL061C, strain MRC1 (second series), hits give low values): 0.983
- normalized growth [2]: 0.975
- normalized growth (S. cerevisiae deletion strains, locus YDR363W, strain ESC2, hits give low values): 1.01
- normalized growth (S. cerevisiae deletion strains, locus YER002W, strain NOP16, hits give low values): 0.97
- normalized growth [3]: 1
- normalized growth (S. cerevisiae deletion strains, locus YNL175C, strain NOP13, hits give low values): 0.986
- normalized growth (S. cerevisiae deletion strains, locus YNL197C, strain WHI3, hits give low values): 0.99
- normalized growth (S. cerevisiae deletion strains, locus YNL224C, strain SQS1, hits give low values): 0.992
- normalized growth (S. cerevisiae deletion strains, locus YOR083W, strain WHI5 (second series), hits give low values): 1
- normalized growth [4]: 0.992

SMILES: Cn1c(=O)c(-c2ccccc2)c(O)c2ccccc21
- normalized growth [1]: 0.868 (active)
- normalized growth (S. cerevisiae deletion strains, locus YBR229C, strain ROT2, hits give low values): 0.887 (active)
- normalized growth [5]: 0.636 (active)
- normalized growth [2]: 0.825
- normalized growth (S. cerevisiae deletion strains, locus YEL061C, strain CIN8, hits give low values): 0.921
- normalized growth [3]: 0.871 (active)
- normalized growth (S. cerevisiae deletion strains, locus YGR229C, strain SMI1, hits give low values): 0.953
- normalized growth [6]: 0.533 (active)
- normalized growth (S. cerevisiae deletion strains, locus YHR087W, strain rtc3, hits give low values): 0.99
- normalized growth (S. cerevisiae deletion strains, locus YJL187C, strain SWE1, hits give low values): 0.826 (active)
- normalized growth (S. cerevisiae deletion strains, locus YJR043C, strain POL32, hits give low values): 0.842 (active)
- normalized growth (S. cerevisiae deletion strains, locus YJR075W, strain HOC1, hits give low values): 0.881 (active)
- normalized growth (S. cerevisiae deletion strains, locus YKL190W, strain CNB1, hits give low values): 0.942
- normalized growth (S. cerevisiae deletion strains, locus YLR039C, strain RIC1, hits give low values): 0.75 (active)
- normalized growth (S. cerevisiae deletion strains, locus YLR058C, strain SHM2 (second series), hits give low values): 0.926 (active)
- normalized growth (S. cerevisiae deletion strains, locus YLR085C, strain ARP6, hits give low values): 0.438 (active)
- normalized growth (S. cerevisiae deletion strains, locus YLR262C, strain YPT6, hits give low values): 0.81 (active)
- normalized growth (S. cerevisiae deletion strains, locus YML094W, strain GIM5, hits give low values): 0.968
- normalized growth (S. cerevisiae deletion strains, locus YMR219W, strain ESC1, hits give low values): 0.945 (active)
- normalized growth (S. cerevisiae deletion strains, locus YMR263W, strain SAP30, hits give low values): 0.898 (active)
- normalized growth (S. cerevisiae deletion strains, locus YMR307W, strain GAS1, hits give low values): 0.767
- normalized growth (S. cerevisiae deletion strains, locus YNL153C, strain GIM3, hits give low values): 0.878 (active)
- normalized growth (S. cerevisiae deletion strains, locus YNL298W, strain CLA4 (second series), hits give low values): 0.84
- normalized growth (S. cerevisiae deletion strains, locus YNL322C, strain KRE1, hits give low values): 0.932 (active)
- normalized growth (S. cerevisiae deletion strains, locus YNR030W, strain Alg12, hits give low values): 0.837 (active)
- normalized growth (S. cerevisiae deletion strains, locus YOL006C, strain TOP1, hits give low values): 0.881
- normalized growth (S. cerevisiae deletion strains, locus YPL055C, strain LGE1, hits give low values): 0.907
- normalized growth [4]: 0.816 (active)
- normalized growth (S. cerevisiae deletion strains, locus YPR135W, strain CTF4, hits give low values): 0.442 (active)
- normalized growth (S. cerevisiae strains, strain wild type, hits give low values): 0.9 (active)

SMILES: O=c1c(-c2ccccc2)c(O)c2cccc3c4ccccc4n1c23
- normalized growth (S. cerevisiae deletion strains, locus YAR019C, strain CDC15, hits give low values): 0.117 (active)
- normalized growth (S. cerevisiae deletion strains, locus YBL105C, strain PKC1, hits give low values): 0.121 (active)
- normalized growth (S. cerevisiae deletion strains, locus YBR135W, strain CKS1, hits give low values): 0.13 (active)
- normalized growth (S. cerevisiae deletion strains, locus YBR136W, strain MEC1, hits give low values): 0.148 (active)
- normalized growth (S. cerevisiae deletion strains, locus YBR160W, strain CDC28, hits give low values): 0.215 (active)
- normalized growth (S. cerevisiae deletion strains, locus YDL017W, strain CDC7, hits give low values): 0.154 (active)
- normalized growth (S. cerevisiae deletion strains, locus YDL028C, strain MPS1, hits give low values): 0.142 (active)
- normalized growth [5]: 0.226 (active)
- normalized growth (S. cerevisiae deletion strains, locus YDL108W, strain KIN28, hits give low values): 0.247 (active)
- normalized growth (S. cerevisiae deletion strains, locus YDL132W, strain cdc53, hits give low values): 0.167 (active)
- normalized growth (S. cerevisiae deletion strains, locus YDL214C, strain PRR2, hits give low values): 0.0962 (active)
- normalized growth (S. cerevisiae deletion strains, locus YDR052C, strain DBF4, hits give low values): 0.344 (active)
- normalized growth (S. cerevisiae deletion strains, locus YDR054C, strain cdc34, hits give low values): 0.128 (active)
- normalized growth (S. cerevisiae deletion strains, locus YDR226W, strain ADK1, hits give low values): 0.523 (active)
- normalized growth (S. cerevisiae deletion strains, locus YDR477W, strain SNF1, hits give low values): 0.134 (active)
- normalized growth (S. cerevisiae deletion strains, locus YER123W, strain YCK3, hits give low values): 0.113 (active)
- normalized growth (S. cerevisiae deletion strains, locus YER133W, strain GLC7, hits give low values): 0.105 (active)
- normalized growth (S. cerevisiae deletion strains, locus YFL009W, strain cdc4, hits give low values): 0.14 (active)
- normalized growth (S. cerevisiae deletion strains, locus YFL029C, strain CAK1, hits give low values): 0.115 (active)
- normalized growth (S. cerevisiae deletion strains, locus YFR003C, strain YPI1, hits give low values): 0.12 (active)
- normalized growth (S. cerevisiae deletion strains, locus YFR019W, strain FAB1, hits give low values): 0.118 (active)
- normalized growth (S. cerevisiae deletion strains, locus YFR028C, strain CDC14, hits give low values): 0.145 (active)
- normalized growth (S. cerevisiae deletion strains, locus YGR040W, strain KSS1, hits give low values): 0.124 (active)
- normalized growth (S. cerevisiae deletion strains, locus YGR052W, strain FMP48, hits give low values): 0.13 (active)
- normalized growth (S. cerevisiae deletion strains, locus YGR092W, strain DBF2, hits give low values): 0.11 (active)
- normalized growth [6]: 0.149 (active)
- normalized growth (S. cerevisiae deletion strains, locus YHR079C, strain IRE1, hits give low values): 0.143 (active)
- normalized growth (S. cerevisiae deletion strains, locus YHR082C, strain KSP1, hits give low values): 0.157 (active)
- normalized growth (S. cerevisiae deletion strains, locus YHR205W, strain SCH9, hits give low values): 0.0087 (active)
- normalized growth (S. cerevisiae deletion strains, locus YIL147C, strain SLN1, hits give low values): 0.123 (active)
- normalized growth (S. cerevisiae deletion strains, locus YJL095W, strain BCK1, hits give low values): 0.141 (active)
- normalized growth (S. cerevisiae deletion strains, locus YJL128C, strain PBS2, hits give low values): 0.133 (active)
- normalized growth (S. cerevisiae deletion strains, locus YJL157C, strain FAR1, hits give low values): 0.0913 (active)
- normalized growth (S. cerevisiae deletion strains, locus YJR016C, strain ILV3, hits give low values): 0.168 (active)
- normalized growth (S. cerevisiae deletion strains, locus YJR066W, strain TOR1 (second series), hits give low values): 0.131 (active)
- normalized growth (S. cerevisiae deletion strains, locus YJR066W, strain TOR1, hits give low values): 0.135 (active)
- normalized growth (S. cerevisiae deletion strains, locus YKL048C, strain ELM1, hits give low values): 0.122 (active)
- normalized growth (S. cerevisiae deletion strains, locus YKL067W, strain YNK1, hits give low values): 0.0882 (active)
- normalized growth (S. cerevisiae deletion strains, locus YKL101W, strain HSL1, hits give low values): 0.113 (active)
- normalized growth (S. cerevisiae deletion strains, locus YKL193C, strain SDS22, hits give low values): 0.139 (active)
- normalized growth (S. cerevisiae deletion strains, locus YKL203C, strain TOR2, hits give low values): 0.146 (active)
- normalized growth (S. cerevisiae deletion strains, locus YLR113W, strain HOG1, hits give low values): 0.185 (active)
- normalized growth (S. cerevisiae deletion strains, locus YLR133W, strain CKI1, hits give low values): 0.106 (active)
- normalized growth (S. cerevisiae deletion strains, locus YLR403W, strain SFP1, hits give low values): 0.00673 (active)
- normalized growth (S. cerevisiae deletion strains, locus YML070W, strain DAK1, hits give low values): 0.0964 (active)
- normalized growth (S. cerevisiae deletion strains, locus YMR001C, strain CDC5, hits give low values): 0.119 (active)
- normalized growth (S. cerevisiae deletion strains, locus YMR205C, strain PFK2 (second series), hits give low values): 0.1 (active)
- normalized growth (S. cerevisiae deletion strains, locus YMR277W, strain FCP1, hits give low values): 0.165 (active)
- normalized growth (S. cerevisiae deletion strains, locus YNL006W, strain LST8, hits give low values): 0.11 (active)
- normalized growth (S. cerevisiae deletion strains, locus YNL020C, strain ARK1, hits give low values): 0.115 (active)
- normalized growth (S. cerevisiae deletion strains, locus YNL161W, strain CBK1, hits give low values): 0.133 (active)
- normalized growth (S. cerevisiae deletion strains, locus YNL183C, strain NPR1, hits give low values): 0.161 (active)
- normalized growth (S. cerevisiae deletion strains, locus YNL207W, strain RIO2, hits give low values): 0.131 (active)
- normalized growth (S. cerevisiae deletion strains, locus YNL222W, strain SSU72, hits give low values): 0.11 (active)
- normalized growth (S. cerevisiae deletion strains, locus YNL307C, strain MCK1 (second series), hits give low values): 0.118 (active)
- normalized growth (S. cerevisiae deletion strains, locus YOL078W, strain AVO1, hits give low values): 0.123 (active)
- normalized growth (S. cerevisiae deletion strains, locus YOL136C, strain PFK27, hits give low values): 0.106 (active)
- normalized growth (S. cerevisiae deletion strains, locus YOR061W, strain CKA2, hits give low values): 0.0936 (active)
- normalized growth (S. cerevisiae deletion strains, locus YOR119C, strain RIO1, hits give low values): 0.146 (active)
- normalized growth (S. cerevisiae deletion strains, locus YOR231W, strain MKK1, hits give low values): 0.122 (active)
- normalized growth (S. cerevisiae deletion strains, locus YOR329C, strain SCD5, hits give low values): 0.12 (active)
- normalized growth (S. cerevisiae deletion strains, locus YPL031C, strain PHO85, hits give low values): 0.124 (active)
- normalized growth (S. cerevisiae deletion strains, locus YPL153C, strain RAD53, hits give low values): 0.109 (active)
- normalized growth (S. cerevisiae deletion strains, locus YPL204W, strain HRR25, hits give low values): 0.126 (active)
- normalized growth (S. cerevisiae deletion strains, locus YPL209C, strain IPL1, hits give low values): 0.129 (active)
- normalized growth (S. cerevisiae deletion strains, locus YPL256C, strain CLN2, hits give low values): 0.15 (active)
- normalized growth (S. cerevisiae deletion strains, locus YPR025C, strain CCL1, hits give low values): 0.149 (active)
- normalized growth (S. cerevisiae deletion strains, locus YPR106W, strain ISR1, hits give low values): 0.141 (active)
- normalized growth (S. cerevisiae deletion strains, locus YPR111W, strain DBF20, hits give low values): 0.147 (active)
- normalized growth (S. cerevisiae deletion strains, strain NNK1, hits give low values): 0.114 (active)
- normalized growth (S. cerevisiae deletion strains, strain TSCII, hits give low values): 0.112 (active)
